In the library only some 5.4% were active in any assay of this set; here they are far more common.
CSC inhib: blocks cancer stem cells. cancer stem cell-like cells viability, luminescence. inhibition, % at 7.5 µM. actives 1.1% (n = 300,000); in the data active = inhibition above about 75%; inconclusive = no clear call, values can overlap the other calls; tested in HMLE shEcad cells
Calb FLC: affects C. albicans growth with fluconazole. C. albicans CaCi-2 (fluconazole-resistant clinical isolate) + fluconazole, Alamar Blue growth, 48 h. growth inhibition, % (no concentration beside the values). actives 0.57% (n = 300,000). AID 1979;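 active = growth inhibition above about 58% in most replicates, limit read from the data, passing the limit was not always enough; inconclusive = exactly half the replicates above a set limit; inactive = most replicates below a set limit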;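 note: all wells also contain fluconazole at 8 µg/ml as a sub-toxic cotreatment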
PP1 counter: counter-screen for PP5 inhibitors: inhibitors of human PP1-alpha | P62136 | purified PP1alpha, OMFP fluorescence | inhibition, % at 6.7 µM | actives 0.9% (n = 320,000) | AID 2235;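 active = inhibition above the mean inhibition of all tested compounds plus 3 SD, computed separately for each screening campaign, cut at about 15% in these data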
PP5 inh: inhibitors of human protein phosphatase 5 (PP5); purified PP5c, OMFP substrate fluorescence; actives 0.18% (n = 320,000); AID 1987; P53041; inhibition, % at 6.7 µM;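 active = inhibition above the campaign's mean inhibition across all tested compounds plus 3 SD, cut at about 9.5% in these data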
Target sequence (P53041 whole entry, looked up): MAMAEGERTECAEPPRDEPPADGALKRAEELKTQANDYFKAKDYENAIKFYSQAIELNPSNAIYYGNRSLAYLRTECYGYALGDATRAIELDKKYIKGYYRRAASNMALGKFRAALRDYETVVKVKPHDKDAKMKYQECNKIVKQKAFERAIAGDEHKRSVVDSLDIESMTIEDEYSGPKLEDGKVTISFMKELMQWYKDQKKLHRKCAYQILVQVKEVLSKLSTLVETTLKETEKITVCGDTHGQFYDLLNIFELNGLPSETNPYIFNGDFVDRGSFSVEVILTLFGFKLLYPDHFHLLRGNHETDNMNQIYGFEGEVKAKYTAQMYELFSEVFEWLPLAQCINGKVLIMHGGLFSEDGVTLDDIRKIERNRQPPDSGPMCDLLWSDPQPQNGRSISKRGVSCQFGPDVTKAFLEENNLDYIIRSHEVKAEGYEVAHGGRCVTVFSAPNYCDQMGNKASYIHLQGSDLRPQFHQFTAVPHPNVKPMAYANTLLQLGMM
ALR inh: human ALR oxidase inhibition via reduced H2O2; purified ALR, DTT oxidation, H2O2 HRP-luminol luminescence; AID 485317; inhibition, % (test concentration not listed); actives 3.8% (n = 290,000);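 active = mean replicate inhibition above about 79%, with every replicate also reaching it, limit read from the data; inconclusive = only one of the two criteria met; inactive = mean below limit and not every replicate reaching it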
Hits are given with their value; n = inactive; u = inconclusive; x = no result given.

SMILES | CSC inhib | Calb FLC | PP1 counter | PP5 inh | ALR inh
COc1ccc(/C=C2\SC(=S)N(CCCC(=O)NNC(=O)c3ccccc3O)C2=O)cc1 | n | n | n | n | n
CC1CCc2c(sc3nc(CN4CCOCC4)nc(Sc4ccccc4)c23)C1 (centres undefined) | 84.3 | n | n | n | 98.4
CC(=O)NCCc1c(C)n(Cc2ccccc2)c2ccccc12 | n | n | n | n | 98.8
COc1ccccc1-c1ccc(SCC(=O)Nc2cc(C)on2)nn1 | n | n | n | n | n
NC(=O)c1sc(=S)n(-c2ccc(Br)cc2)c1N | n | n | n | n | 95
Cc1cc(C(=O)N2CCN(c3ccc(F)cc3)CC2)on1 | n | n | n | n | 97
CCS(=O)(=O)N1CCN=C1SCc1ccccc1 | n | n | n | n | n
Oc1ccc(/C=N/N2CCCCC2)c(O)c1 | n | n | n | n | 98
CCOC(=O)C1CCN(C2=NC(=O)/C(=C/c3ccc(Cl)cc3)S2)CC1 | n | n | n | n | 96
Nc1nn2cc(-c3ccccc3)nc2c2ccccc12 | n | n | n | n | 95
O=C(O)c1cn(-c2ccc(F)cc2)c2cc(Cl)c(F)cc2c1=O | n | n | n | n | n
Nc1c(S(=O)(=O)c2ccccc2)c2nc3ccccc3nc2n1CCN1CCOCC1 | n | 88.3 | n | n | n
Cc1ccc(S(=O)(=O)NNC(=O)c2sccc2-n2cccc2)cc1 | n | n | n | n | n
O=C(COC(=O)[C@@H]1CCCN1S(=O)(=O)c1ccccc1F)NCc1ccc2c(c1)OCO2 | x | x | n | n | n
COC(=O)Nc1ccc(SCC(=O)c2ccccc2)cc1 | n | n | n | n | 99
COc1ccc(-c2nc(CS(=O)CC(=O)NC3CCCC(C)C3C)c(C)o2)cc1OC (centres undefined) | n | n | n | n | 99
CC(C)OC(=O)Cn1cnc2ccc(Br)cc2c1=O | x | n | n | n | 88.8
COC(=O)c1sc(NC(=O)c2ccc(Cn3cc(Cl)cn3)o2)c(C#N)c1C | n | n | n | n | 88
NC(=S)N/N=C/c1c(O)c(Br)cc2oc3c(c12)CCCC3 | n | n | n | n | n
CCc1ccc2cccc3c2c1N=CN3C | n | n | n | n | 100
O=c1c(C=NCC2CCCO2)c(-c2ccccc2)[nH]n1-c1ccc([N+](=O)[O-])cc1 (centres undefined) | n | n | n | n | x
COc1ccc(CCC(=O)N(C)CC(=O)Nc2ccc(N3CCOCC3)cc2)cc1 | n | n | n | n | 93.6
CCNc1nc(NCC)nc(N(C)N)n1 | n | n | n | n | 84
Cc1ccc(CNC(=O)COC(=O)Cc2ccc(-c3ccccc3)cc2)cc1 | n | n | 16.0 | n | n
O=C(NCC1CCCO1)c1ccc2c(c1)N(Cc1ccc(F)cc1Cl)C(=O)CS2 (centres undefined) | n | n | n | n | x
SMILES | CSC inhib | Calb FLC | PP1 counter | PP5 inh | ALR inh
CC(=O)Cc1nsc(NC(=O)c2ccc(Br)o2)n1 | n | n | n | n | n
Cc1ccc(CSc2nc3c(c(SCC(=O)O)n2)CCCC3)cc1 | n | n | n | n | 97.0
CC(c1ccc(F)cc1)n1c(-c2ccc3ccccc3n2)n[nH]c1=S (centres undefined) | n | n | n | n | 89
O=[N+]([O-])c1cc(-c2cnc3ccccc3n2)ccc1Oc1ccc(Cl)cc1 | 77 | n | n | n | n
Cc1ccc(-c2nnc(SCC(=O)N3CCCC3)o2)cc1C | n | n | n | n | 99
CC1CCc2sc3ncnc(N4CCOCC4)c3c2C1 (centres undefined) | n | n | n | n | n
CCN(CC)c1ccc(N=Cc2ccc([N+](=O)[O-])o2)cc1 | n | 91 | n | n | x
CCC(=O)N1CCN(c2ccc(NC(=O)c3ccc4c(c3)OCCO4)cc2)CC1 | n | n | n | n | n
COc1ccc(-c2csc(NC(=O)CSc3nc4ccccc4c(=O)[nH]3)n2)cc1 | x | n | 17.0 | n | x
CCOC(=O)C1(Cc2ccccc2Cl)CCN(Cc2csc(C(C)=O)c2)CC1 | n | n | n | n | x
COc1cc(C[C@H](C)[C@H](C)Cc2ccc3c(c2)OCO3)ccc1O | 127 | n | n | n | n
Cc1onc(-c2c(Cl)cccc2Cl)c1C(=O)N1CCOCC1 | n | n | n | n | n
Cc1nc2ccccn2c1C(=O)NNC(=S)Nc1ccc(Cl)cc1 | n | n | n | n | 87
CCCCCCCCN1[C@@H](CC(=O)OCC)c2ccc(C(F)(F)F)cc2S1(=O)=O | n | n | n | n | n
Cc1cccc(CS(=O)(=O)c2ncc(Cl)c(C(=O)NCc3ccc4c(c3)OCO4)n2)c1 | n | n | n | n | n
COCCNC(=O)CN1C(=O)NC2(CCCc3cc(OC)ccc32)C1=O (centres undefined) | n | n | n | n | n
CC(=O)C1=C(C)NC(SCC(=O)c2cc(Cl)ccc2Cl)=C(C#N)C1c1ccco1 (centres undefined) | x | n | n | n | n
Cc1cc(=O)[nH]c(SCC(=O)Nc2nc3ccccc3s2)n1 | n | n | n | n | 99.3
Cc1cc(C)c2c(=O)[nH]c(SCC(=O)c3ccc(C)c(C)c3)nc2n1 | n | n | n | n | 98.4
CCn1c(CNc2ccc(Cl)cc2)nnc1SCc1ccc(Cl)cc1 | n | n | n | n | n
COc1cccc2sc(N(CCCN(C)C)C(=O)c3ccc(S(=O)(=O)N4CCc5ccccc5C4)cc3)nc12 | n | n | n | n | n
COc1cc(OC)c2ccc(=O)oc2c1C(CC(=O)N1CCCC1)c1ccc(N(C)C)cc1 (centres undefined) | n | n | n | n | 99
CN(C)c1ccc(C2NC(=O)c3ccccc3N2)cc1 (centres undefined) | n | n | n | n | n
CCc1nnc(NC(=O)C(NC(=O)c2ccccc2Cl)C(C)C)s1 (centres undefined) | n | n | n | n | n
O=C(Nc1cccs1)Nc1ccc(F)cc1F | n | n | n | n | n
SMILES | CSC inhib | Calb FLC | PP1 counter | PP5 inh | ALR inh
Cc1ccc(NC2=CC(=O)C(=O)c3ccccc32)cc1 | n | 101 | n | n | n
Cn1c(-c2ccc(N)cc2)nc2ccccc21 | n | x | n | n | n
COc1c(C)cc(S(=O)(=O)N2CCCC2)c(C)c1C | n | n | n | n | n
COc1ccccc1NC(=O)c1ccc(COc2ccc3c(c2)CCC3)cc1 | n | n | n | n | n
O=C1CC(c2ccc(Cl)c([N+](=O)[O-])c2)c2ccc3ccccc3c2N1 (centres undefined) | n | n | n | n | n
Clc1cccc(-c2nc(NCCCN3CCOCC3)c3ccccc3n2)c1 | 91 | n | n | n | n
O=C(CSc1ccccc1)NCc1ccc(F)cc1 | n | n | n | n | n
COc1ccc(/C=C/C(=O)N2CCN(c3ccccn3)CC2)cc1 | n | n | x | x | n
CCN(CC)C(=O)CC(c1ccc2c(c1)OCO2)c1c(OC)cc(OC)c2ccc(=O)oc12 (centres undefined) | n | n | n | n | n
O=C(CCC(=O)Nc1ccc(Cl)cc1Cl)N/N=C/c1ccc([N+](=O)[O-])o1 | n | 101 | n | n | n

High-throughput results from PubChem.
